Experimental data from ChEMBL document CHEMBL3988442, “University of Dundee, Small-Polar-MMV Screening Library” (2021).
For some of these results: Measured potencies and affinities stand elsewhere.

Legend:
Parameters in all cases: scale not given: direction of the effect not stated beside the values
[1] = biological target: Protein translocase subunit SecA (Escherichia coli (strain K12)) (UniProt P10408); test: Assay to Identify E. coli SecA ATPase Inhibitors; assay type: functional; settings: 30 µM
Chain of Protein translocase subunit SecA (Escherichia coli (strain K12)) (P10408 whole entry): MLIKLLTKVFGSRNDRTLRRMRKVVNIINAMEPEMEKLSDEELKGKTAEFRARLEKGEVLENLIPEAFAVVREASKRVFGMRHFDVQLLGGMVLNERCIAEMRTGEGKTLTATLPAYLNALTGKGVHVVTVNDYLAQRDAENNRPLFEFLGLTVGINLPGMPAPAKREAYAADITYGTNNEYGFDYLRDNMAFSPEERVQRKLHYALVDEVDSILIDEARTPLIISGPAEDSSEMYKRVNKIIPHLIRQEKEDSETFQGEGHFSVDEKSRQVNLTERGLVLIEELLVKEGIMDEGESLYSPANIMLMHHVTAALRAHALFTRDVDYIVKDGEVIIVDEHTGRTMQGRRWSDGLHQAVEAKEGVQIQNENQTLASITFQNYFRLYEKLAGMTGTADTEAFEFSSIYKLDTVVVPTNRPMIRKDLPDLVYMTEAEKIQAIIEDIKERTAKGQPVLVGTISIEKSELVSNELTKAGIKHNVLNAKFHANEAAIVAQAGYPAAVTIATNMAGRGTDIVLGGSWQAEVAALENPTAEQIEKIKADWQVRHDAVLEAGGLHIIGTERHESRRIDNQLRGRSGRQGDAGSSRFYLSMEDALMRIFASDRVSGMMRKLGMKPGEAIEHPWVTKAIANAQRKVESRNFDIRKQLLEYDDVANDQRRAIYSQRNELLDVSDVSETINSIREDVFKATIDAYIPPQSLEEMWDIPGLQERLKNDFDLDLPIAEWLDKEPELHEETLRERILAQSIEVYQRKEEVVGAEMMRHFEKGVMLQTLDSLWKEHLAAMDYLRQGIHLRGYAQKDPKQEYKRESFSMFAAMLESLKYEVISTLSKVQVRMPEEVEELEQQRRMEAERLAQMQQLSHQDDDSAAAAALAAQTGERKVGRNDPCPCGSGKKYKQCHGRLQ

[2] = biological target: T1, Ubiquitin-activating enzyme e1, putative (Leishmania donovani (strain BPK282A1)) (UniProt E9BSI1); test: Leishmania donovani Ubiquitin Activating Enzyme (LdE1); assay type: functional; settings: 30 µM
T1 sequence (whole entry): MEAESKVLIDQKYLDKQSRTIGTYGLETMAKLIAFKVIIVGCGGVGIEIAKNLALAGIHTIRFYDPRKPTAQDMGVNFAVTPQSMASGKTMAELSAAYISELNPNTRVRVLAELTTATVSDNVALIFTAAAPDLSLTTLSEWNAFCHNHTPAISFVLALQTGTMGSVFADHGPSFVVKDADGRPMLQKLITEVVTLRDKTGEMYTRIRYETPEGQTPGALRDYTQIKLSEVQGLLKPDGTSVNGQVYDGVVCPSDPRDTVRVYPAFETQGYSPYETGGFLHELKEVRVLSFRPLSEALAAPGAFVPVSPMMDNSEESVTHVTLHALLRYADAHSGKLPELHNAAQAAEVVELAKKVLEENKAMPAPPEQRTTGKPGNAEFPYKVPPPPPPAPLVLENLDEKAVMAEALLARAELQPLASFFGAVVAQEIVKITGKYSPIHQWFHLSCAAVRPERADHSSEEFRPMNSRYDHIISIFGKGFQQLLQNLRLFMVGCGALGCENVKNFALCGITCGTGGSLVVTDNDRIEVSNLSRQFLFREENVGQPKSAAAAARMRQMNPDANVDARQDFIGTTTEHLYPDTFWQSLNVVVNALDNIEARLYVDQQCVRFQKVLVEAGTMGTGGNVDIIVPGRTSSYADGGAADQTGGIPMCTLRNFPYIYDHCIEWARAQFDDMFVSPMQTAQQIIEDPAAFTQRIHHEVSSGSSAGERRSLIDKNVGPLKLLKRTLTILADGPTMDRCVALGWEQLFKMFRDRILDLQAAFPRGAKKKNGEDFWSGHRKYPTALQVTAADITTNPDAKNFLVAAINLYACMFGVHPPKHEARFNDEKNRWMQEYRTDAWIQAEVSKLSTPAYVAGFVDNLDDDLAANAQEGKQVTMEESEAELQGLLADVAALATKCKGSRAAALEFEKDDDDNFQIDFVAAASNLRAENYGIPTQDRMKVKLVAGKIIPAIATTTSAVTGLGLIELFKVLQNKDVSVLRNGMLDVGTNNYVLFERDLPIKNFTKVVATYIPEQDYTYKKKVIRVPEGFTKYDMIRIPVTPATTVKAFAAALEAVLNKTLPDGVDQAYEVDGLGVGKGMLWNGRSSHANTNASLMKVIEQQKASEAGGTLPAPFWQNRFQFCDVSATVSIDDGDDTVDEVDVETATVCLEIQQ

[3] = biological target: AMP-activated protein kinase, AMPK (Homo sapiens) (UniProt P54646+O43741+P54619+Q9UGJ0+Q9Y478+Q13131+Q9UGI9); test: AMP-dependent Kinase enzyme assay. An in vitro enzyme assay that detects ADP turnover that is directly proportional to AMPK activity. This uses naive AMPK that is activated during the assay with MK-8722; assay type: functional; settings: 30 µM
[4] = biological target: Sialic acid-binding Ig-like lectin 9 (Homo sapiens) (UniProt Q9Y336); test: Hs-Siglec9 ALPHAscreen SOP 20170721; settings: 10 µM
Chain of Sialic acid-binding Ig-like lectin 9 (Homo sapiens) (Q9Y336 whole entry): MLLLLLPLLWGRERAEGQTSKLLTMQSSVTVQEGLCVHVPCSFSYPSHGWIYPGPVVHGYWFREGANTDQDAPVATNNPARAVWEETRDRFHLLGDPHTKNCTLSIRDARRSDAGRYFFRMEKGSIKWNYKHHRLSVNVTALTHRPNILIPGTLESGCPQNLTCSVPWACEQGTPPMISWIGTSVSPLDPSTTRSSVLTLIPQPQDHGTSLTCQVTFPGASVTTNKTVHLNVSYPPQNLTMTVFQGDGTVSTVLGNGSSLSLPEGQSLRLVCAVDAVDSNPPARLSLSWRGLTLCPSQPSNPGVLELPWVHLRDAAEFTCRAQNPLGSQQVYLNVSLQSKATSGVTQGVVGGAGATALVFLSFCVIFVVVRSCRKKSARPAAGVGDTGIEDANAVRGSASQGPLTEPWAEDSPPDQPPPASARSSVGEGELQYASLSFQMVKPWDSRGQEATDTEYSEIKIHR

Trypanosoma cruzi = test: Trypanosoma cruzi phosphomannomutase and mannose-1-phosphate guanylyltransferase assay; assay type: functional; settings: 10 µM
[5] = biological target: T2, Arginase-2, mitochondrial (Homo sapiens) (UniProt P78540); test: in vitro enzyme assay to detect the production of urea directly proportional to the activity of Arginase II; assay type: functional; settings: 33.3 µM; note: in the data most compounds retested in dose-response had high values
T2 sequence (whole entry): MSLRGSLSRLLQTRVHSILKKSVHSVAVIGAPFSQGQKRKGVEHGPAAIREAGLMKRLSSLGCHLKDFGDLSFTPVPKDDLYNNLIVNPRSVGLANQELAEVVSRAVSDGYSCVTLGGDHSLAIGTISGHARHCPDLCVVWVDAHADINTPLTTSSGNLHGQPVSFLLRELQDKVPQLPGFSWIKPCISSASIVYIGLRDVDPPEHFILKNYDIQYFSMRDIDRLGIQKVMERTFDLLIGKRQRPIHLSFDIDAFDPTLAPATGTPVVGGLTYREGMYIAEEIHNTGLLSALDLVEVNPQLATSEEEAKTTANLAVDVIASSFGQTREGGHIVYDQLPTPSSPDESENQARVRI

[6] = biological target: T3, Proteasome subunit beta (Trypanosoma cruzi) (UniProt O96673); test: Trypanosoma cruzi proteasome chymotrypsin-like activity (TcProtChymo) assay.; note: in the data most compounds retested in dose-response had high values; assay type: functional; settings: 9.37 µM
T3 sequence (whole entry): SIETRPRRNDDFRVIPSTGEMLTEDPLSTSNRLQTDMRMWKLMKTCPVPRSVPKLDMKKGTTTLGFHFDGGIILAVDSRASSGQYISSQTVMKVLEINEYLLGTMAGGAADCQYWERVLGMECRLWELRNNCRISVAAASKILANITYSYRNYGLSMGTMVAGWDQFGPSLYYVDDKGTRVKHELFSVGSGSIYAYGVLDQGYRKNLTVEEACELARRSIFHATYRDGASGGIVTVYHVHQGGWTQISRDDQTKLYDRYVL

Homo sapiens = organism: Homo sapiens; test: To identify inhibition of the IFN signalling (Jak-Stat) pathway via expression of an eGFP reporter gene under the control of an IFN-stimulated response element (ISRE) containing MxA promoter.; assay type: functional; settings: 30 µM
[7] = biological target: T4, Tyrosyl-tRNA synthetase, putative (Trypanosoma cruzi (strain CL Brener)) (UniProt Q4DSP6); test: Trypanosoma cruzi tyrosyl tRNA synthetase (TcYRS) _High Tyrosine SOP; assay type: functional; settings: 30 µM; note: in the data most compounds retested in dose-response had high values
T4 sequence (whole entry): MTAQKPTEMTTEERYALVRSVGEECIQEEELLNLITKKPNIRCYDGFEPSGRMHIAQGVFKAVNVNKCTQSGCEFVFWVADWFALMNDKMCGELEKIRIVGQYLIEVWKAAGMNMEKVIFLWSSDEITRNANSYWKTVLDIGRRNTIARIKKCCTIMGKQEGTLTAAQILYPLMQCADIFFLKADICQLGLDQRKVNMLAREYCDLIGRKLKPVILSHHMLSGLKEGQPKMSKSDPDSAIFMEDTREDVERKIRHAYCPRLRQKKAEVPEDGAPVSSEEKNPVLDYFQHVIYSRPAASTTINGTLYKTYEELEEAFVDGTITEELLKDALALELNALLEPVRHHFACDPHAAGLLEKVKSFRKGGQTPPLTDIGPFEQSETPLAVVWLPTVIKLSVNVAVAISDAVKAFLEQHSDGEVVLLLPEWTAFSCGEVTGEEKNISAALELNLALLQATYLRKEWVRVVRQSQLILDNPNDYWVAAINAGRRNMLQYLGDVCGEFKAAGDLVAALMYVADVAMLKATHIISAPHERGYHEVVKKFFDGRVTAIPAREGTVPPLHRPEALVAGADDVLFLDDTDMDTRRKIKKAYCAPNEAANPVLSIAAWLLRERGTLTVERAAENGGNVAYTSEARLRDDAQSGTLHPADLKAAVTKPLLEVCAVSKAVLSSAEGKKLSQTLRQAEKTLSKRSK

[8] = biological target: T4, Tyrosyl-tRNA synthetase, putative (Trypanosoma cruzi (strain CL Brener)); test: Trypanosoma cruzi tyrosyl tRNA synthetase (TcYRS) SOP; assay type: functional; settings: 30 µM
[9] = biological target: Chromo domain-containing protein 1 (Saccharomyces cerevisiae (strain ATCC 204508 / S288c) (Baker's yeast)) (UniProt P32657); test: ScCHD-1 Enzyme Inhibition Assay; assay type: functional; settings: 30 µM; note: in the data most compounds retested in dose-response had high values
Chain of Chromo domain-containing protein 1 (Saccharomyces cerevisiae (strain ATCC 204508 / S288c) (Baker's yeast)) (P32657 whole entry, the tested form may be a part): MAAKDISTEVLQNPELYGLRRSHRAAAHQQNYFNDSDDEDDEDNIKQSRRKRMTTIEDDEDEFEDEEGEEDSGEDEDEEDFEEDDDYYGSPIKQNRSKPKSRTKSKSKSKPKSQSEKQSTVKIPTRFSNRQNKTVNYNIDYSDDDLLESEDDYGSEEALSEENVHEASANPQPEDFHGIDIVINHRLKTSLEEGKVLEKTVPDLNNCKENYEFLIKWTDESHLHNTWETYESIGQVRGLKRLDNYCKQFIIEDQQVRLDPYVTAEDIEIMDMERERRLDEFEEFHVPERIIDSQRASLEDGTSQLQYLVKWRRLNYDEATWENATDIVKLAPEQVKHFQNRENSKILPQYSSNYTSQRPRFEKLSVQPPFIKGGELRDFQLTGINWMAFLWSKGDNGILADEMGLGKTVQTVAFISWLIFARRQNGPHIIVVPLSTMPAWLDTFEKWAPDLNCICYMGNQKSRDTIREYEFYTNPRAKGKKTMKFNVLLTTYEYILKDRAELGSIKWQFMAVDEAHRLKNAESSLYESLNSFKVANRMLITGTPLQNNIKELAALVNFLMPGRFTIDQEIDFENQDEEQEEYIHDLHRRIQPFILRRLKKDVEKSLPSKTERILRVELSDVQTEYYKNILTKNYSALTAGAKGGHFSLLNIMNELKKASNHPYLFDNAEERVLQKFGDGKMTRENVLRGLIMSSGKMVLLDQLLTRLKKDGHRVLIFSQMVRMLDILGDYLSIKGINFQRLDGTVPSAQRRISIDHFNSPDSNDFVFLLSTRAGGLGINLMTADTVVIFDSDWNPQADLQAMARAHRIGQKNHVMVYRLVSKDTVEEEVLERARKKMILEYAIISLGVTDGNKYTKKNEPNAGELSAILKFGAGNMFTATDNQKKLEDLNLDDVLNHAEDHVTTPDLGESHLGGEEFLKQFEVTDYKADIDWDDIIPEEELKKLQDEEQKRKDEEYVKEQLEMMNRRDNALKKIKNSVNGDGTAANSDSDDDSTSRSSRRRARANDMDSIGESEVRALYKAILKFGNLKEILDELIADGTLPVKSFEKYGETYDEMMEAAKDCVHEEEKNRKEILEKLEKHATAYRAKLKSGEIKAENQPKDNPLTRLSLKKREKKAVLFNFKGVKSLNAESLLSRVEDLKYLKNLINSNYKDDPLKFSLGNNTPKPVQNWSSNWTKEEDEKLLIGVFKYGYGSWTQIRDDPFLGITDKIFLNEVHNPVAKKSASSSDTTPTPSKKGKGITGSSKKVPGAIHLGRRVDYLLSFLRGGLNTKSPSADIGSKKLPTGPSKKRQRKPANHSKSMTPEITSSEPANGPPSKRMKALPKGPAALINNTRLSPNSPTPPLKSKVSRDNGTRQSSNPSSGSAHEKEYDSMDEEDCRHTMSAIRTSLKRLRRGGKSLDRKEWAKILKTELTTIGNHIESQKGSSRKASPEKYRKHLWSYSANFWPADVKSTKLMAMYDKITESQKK

Row | SMILES | Percent Effect [1] | Percent Effect [2] | Percent Effect [3] | Percent Effect [4] | Percent Effect (Trypanosoma cruzi) | Percent Effect [5] | Percent Effect [6] | Percent Effect (Homo sapiens) | Percent Effect [7] | Percent Effect [8] | Percent Effect [9]
1 | CC1CN(C)c2ccccc2CN1C(=O)c1ccncc1 (stereo unspecified) | -2.73% | 13.7% | 4.78% | 21.6% | 3.53% | 32.3% | 8.87% | 1.93% | 2.15% | 5% | -3%
2 | COc1ccc(C(CO)NC(=O)Nc2cccnc2)cc1 (stereo unspecified) | -4.93% | -2.7% | -0.874% | 3.21% | -3.86% | -3.81% | 10.9% | 10.2% | -0.529% | -4.88% | -2.24%
3 | Fc1ccc(CN2CCCN(Cc3cscn3)CC2)cc1 | -1.59% | 18.2% | -0.0725% | -10.1% | -1.27% | 1.05% | 9.46% | 30.6% | 8.57% | 25.9% | -21.9%
4 | CN(C)CCO[C@H]1CN(Cc2cccc(C#N)c2)[C@@H]2COC[C@H]12 | -3.05% | 5.33% | 0.409% | 2.27% | 2.32% | -44.6% | 9.91% | -12.1% | 6.25% | 17.5% | -5.99%
5 | CNc1nc(C(=O)N2CCCC(c3nccn3CC3CCC3)C2)cs1 (stereo unspecified) | -5.42% | 8.22% | -0.395% | -0.171% | 1.96% | 0.455% | 7.81% | 0.132% | 6.45% | -22.5% | -6.79%
6 | COc1nn(C)c2c1CCCN(C(=O)c1cc[nH]n1)C2 | -5.44% | -5.41% | 5.53% | 2.19% | -4.4% | -0.319% | 22.3% | -1.16% | -11.9% | -12.8% | 6.55%
7 | Cc1csc(N2CCCN(C(=O)C3(C#N)CCCCC3)CC2)n1 | -0.0182% | -2.63% | 4.54% | -2.41% | -0.188% | 0.766% | -3.34% | -13.6% | 0.49% | -2.44% | 10.4%
8 | CCOc1ccccc1OC1CCN(C(=O)c2cc[nH]n2)CC1 | -5.63% | 13.2% | 8.96% | -2.66% | -4.13% | 4.21% | 12.4% | 26.7% | 2.45% | 7.32% | -7.55%
9 | CC(C)(C)C(=O)NS(=O)(=O)c1ccc(C#N)cc1C(F)(F)F | -3.4% | 8.11% | -4.85% | 3.66% | -0.849% | 2.81% | 1.8% | 7.18% | 1.48% | 11.1% | -3.67%
10 | Cc1cnn(C2CN(Cc3nc(C(C)(C)C)no3)C2)c1 | -0.455% | 23.4% | -7.8% | -0.55% | 3.56% | 2.49% | 7.09% | 29.8% | 8.74% | 14.6% | -6.23%
11 | CC(C)c1nc(C2CCCN(C(=O)CCCn3cncn3)C2)no1 (stereo unspecified) | -4.23% | 21.6% | -6.76% | 9.76% | 2.36% | -10.4% | 12.1% | -60.1% | 8.37% | 16.1% | -12.8%
